PINK1 modulator: A Quantitative High throughput Screen to Identify Chemical Modulators of PINK1 Expression; Potency, µM (titrated, usually from 76.6 µM), for inactives: top-dose activation (PINK1 increase), usual class: activators; AID 624263, 2012; hit rate 0.2% among 410,000; PINK1 immunofluorescence, high-content cytometry, 24 h; active = well fitted activation curve with a large enough effect; inconclusive = small, poorly fitted or top-dose-only effect; cell line not stated here; note: % of control where 0% means no effect; nearly all actives have a fitted effect of over 65% in size
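Stable cell line treated 24 h with compounds at 5 concentrations (CCCP controls), then fixed and immunostained for PINK1 plus nuclear and cell stains; PINK1 immunofluorescence quantified by laser-scanning microplate cytometry.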
MCF10A rerep: A quantitative high throughput screen for small molecules that induce DNA re-replication in MCF 10a normal breast cells | MCF 10A DNA re-replication, Hoechst nuclear intensity, 48 h | Potency, µM (doses to about 46.1 µM), for the others: at the highest dose activity, positive = re-replication, actives largely listed as activators | hit rate 2.9% among 350,000 | AID 624296, 2012; note: % of control where 0% means no effect; nearly all actives have a fitted effect of over 50% in size
12-LOX inh: Primary qHTS assay for inhibitors of human arachidonate 12S-lipoxygenase (ALOX12): Round 2; purified 12hLO, xylenol orange hydroperoxide absorbance; Potency, µM (series often up to 108 µM), inactives show at the top dose activity change, negative = inhibition, actives largely listed as inhibitors; hit rate 1.1% among 580,000; AID 1671190, 2021; note: % is set by controls: 0 for no effect and ±100 for the full control effect
Target sequence (P18054 whole entry, looked up): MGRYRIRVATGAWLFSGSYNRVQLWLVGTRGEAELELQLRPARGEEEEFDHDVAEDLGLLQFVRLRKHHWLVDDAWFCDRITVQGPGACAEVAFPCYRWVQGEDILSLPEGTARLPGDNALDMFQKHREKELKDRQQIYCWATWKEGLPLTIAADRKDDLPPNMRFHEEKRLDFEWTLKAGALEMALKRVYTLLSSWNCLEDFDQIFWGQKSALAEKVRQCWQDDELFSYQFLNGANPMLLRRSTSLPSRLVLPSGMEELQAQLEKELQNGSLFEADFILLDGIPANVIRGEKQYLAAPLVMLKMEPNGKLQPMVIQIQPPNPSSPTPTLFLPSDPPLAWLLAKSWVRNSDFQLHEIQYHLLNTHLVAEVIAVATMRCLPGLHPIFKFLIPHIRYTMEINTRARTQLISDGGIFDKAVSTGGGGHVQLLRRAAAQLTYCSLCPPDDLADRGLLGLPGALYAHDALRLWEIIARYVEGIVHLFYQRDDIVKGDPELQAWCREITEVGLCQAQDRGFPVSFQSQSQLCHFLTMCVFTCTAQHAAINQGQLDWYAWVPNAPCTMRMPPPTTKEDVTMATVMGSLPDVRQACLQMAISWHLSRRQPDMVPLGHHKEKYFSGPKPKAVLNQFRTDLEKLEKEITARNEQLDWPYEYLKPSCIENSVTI
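Purified human 12hLO (150 nM final) in 25 mM Hepes, 0.01% Triton X-100, pH 7.0 was preincubated 15 min at room temperature with compound. Then 40 uM arachidonic acid was added, 30 min. Hydroperoxide was read by Fe-XO absorbance ratio 573/405 nm.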
KB-3-1 cytotox: qHTS assay for MDR1-selective chemotherapeutics: Primary screen using the parental adenocarcinoma cell KB-3-1; KB-3-1 viability, CellTiter-Glo ATP luminescence, 72 h; Potency, µM (doses to about 46.1 µM), actives largely listed as cytotoxic; hit rate 1.4% among 400,000; AID 1347075, 2019; note: % is set by controls: 0 for no effect and ±100 for the full control effect; nearly all actives have a fitted effect of over 60% in size
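Cells are dispensed, compounds pinned in, plates held at 37 °C for 72 h, then CellTiter-Glo is added and luminescence read after 10 minutes. Cell line: parental KB-3-1 in phenol-red-free DMEM, 10% FBS.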
KB-V1 cytotox: qHTS assay for MDR1-selective chemotherapeutics: Primary screen using the drug-selected MDR subline cells KB-V1; KB-V1 MDR cells viability, CellTiter-Glo, 72 h; Potency, µM (highest dose often 46.1 µM), hits mostly cytotoxic; hit rate 3.4% among 400,000; AID 1347076, 2019; note: % is set by controls: 0 for no effect and ±100 for the full control effect; nearly all actives have a fitted effect of over 60% in size
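Cytotoxicity toward P-gp-expressing KB-V1 cells was determined as loss of CellTiter-Glo luminescence after 72 h at 37 degrees C. Compounds were tested in quantitative HTS format across a concentration range, with curves fitted to normalized data.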
SW480 rereplic: A quantitative high throughput screen for small molecules that induce DNA re-replication in SW480 colon adenocarcinoma cells; SW480 DNA re-replication, Hoechst DNA content imaging, 48 h; Potency, µM (top dose mostly 46.1 µM), without a hit: at the top dose re-replication activation, usual class: activators; hit rate 1.8% among 340,000; AID 624297, 2012; note: % of control where 0% means no effect; nearly all actives have a fitted effect of over 55% in size
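First, 250 cells per well were seeded. Next, compound or vehicle (23 nL) was pinned in, plates sat 48 hr at 37 C. Finally Hoechst was added for 40 min before fluorescence scanning.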
Numbers without * were called inactive; i = inactive; ? = inconclusive; / = no result shown; [ ] = dose if it differs, or a comment. The list is not random: actives were taken first. Their share in the collection is about 5.8%. Unless noted, calls come from the whole dose curve; as a rule, active = well fitted curve in the direction sought with a large enough effect; inconclusive = small, poorly fitted or top-dose-only effect, or another doubt; inactive = no such curve, though single readings can be large; an effect the other way counts as inactive or inconclusive. Potency is the fitted concentration of half-maximal effect.

SMILES	PINK1 modulator	MCF10A rerep	12-LOX inh	KB-3-1 cytotox	KB-V1 cytotox	SW480 rereplic
O=C1/C(=C/c2cccc(F)c2)C(c2ccccc2)Oc2ccccc21 (stereo unspecified)	/	/	-2%	/	/	/
O=C(CN1C(=O)C2C3C=CC(C3)C2C1=O)OCC(=O)c1ccc([N+](=O)[O-])cc1 (stereo unspecified)	0%	?	-16%	i	i	-4%
Cc1noc(C)c1CSc1ccc2ccccc2n1	-8%[38.3 µM]	?	14%	i	21µM*	-12%
Cn1c(=O)c2c(nc(NCc3ccc4c(c3)OCO4)n2Cc2ccc(Cl)cc2Cl)n(C)c1=O	/	/	8%	/	/	/
COc1cccc(CN(C)CC(=O)Nc2cccc3ccccc23)c1	0%	-1%	?	i	?	-1%
CC(=O)c1cccc(NC(=O)C(Nc2ccc3oc(C)nc3c2)c2ccccc2)c1 (stereo unspecified)	/	/	-1%	/	/	/
CCOC(=O)c1c(C)c(CCC(=O)NCCN2CCN(C)CC2)c(C)n1C	/	/	14%	/	/	/
CCSc1nc2c(c(=O)[nH]c(=O)n2C)n1Cc1ccc(Cl)cc1	16%	5%	2%	?	7.3µM*	0%
O=C(COc1ncnc2c1cnn2-c1ccccc1)Nc1ccc(S(=O)(=O)N2CCCCC2)cc1	-2%	3%	-18%	i	21µM*	-1%
COc1ccc(CC(=O)N2CC(CO)C3(CCNCC3)C2)cc1 (stereo unspecified)	/	/	48%	/	/	/
O=C(NCC1CCCN1S(=O)(=O)c1cccs1)c1cccc(Cl)c1 (stereo unspecified)	0%	8%	-1%	i	?	2.9µM*
CC(C=NNc1ccc([N+](=O)[O-])cn1)=Cc1ccccc1	28µM*	9%	?	i	i	?
COC(=O)c1ccc(OC(=O)/C=C/c2ccco2)cc1	3%	9%	-12%	i	?	?
N#CC(C(=O)CCOCc1ccccc1)c1ccc2ccccc2n1 (stereo unspecified)	/	/	-19%	/	/	/
COc1ccc(CN2C=C(C(=O)OCc3noc(C4CCCC4)n3)C(C)=NS2(=O)=O)cc1	/	/	16%	/	/	/
CCOC(=O)C1C(=O)OC(C)(C)C1C(C)C(=O)c1ccc(C)cc1 (stereo unspecified)	3%[38.3 µM]	3%	4%	i	15µM*	-5%
Cc1ccc(-n2nnc3c(=O)n(CC(=O)NCc4ccco4)cnc32)cc1	10%	25%	3%	?	i	4%
CNC(=O)c1ccccc1C(=O)c1cc(C)ccc1C	/	/	2%	/	/	/
Cc1ccc(N2Cc3c(ncnc3N3CCC(O)CC3)CN(C)C2=O)cc1	/	/	-15%	/	/	/
COCCOC(=O)C1=C(C)N=C2SC=C(CC(=O)N3CCCCC3C)N2C1c1ccccc1 (stereo unspecified)	/	/	51%	/	/	/
Cc1ccc(Cl)cc1N1CCN(C(=O)C2CCN(S(C)(=O)=O)CC2)CC1	0%	5%	1%	i	i	22%
O=S(=O)(NC(c1ccccc1)c1ccccc1)c1cccc2nsnc12	/	/	11µM*	/	/	/
CCC(CC)NCc1ccc2c(c1)c1ccccc1n2CC	?	21µM*	0%	i	?	2%
Clc1ccccc1C(c1ccccc1)(c1ccccc1)n1ccnc1	-1%	14µM*	?	i	15µM*	2%
CC(=O)C12CC3CC(C1)CC(C(C)=O)(C3)C2	/	/	-64%	/	/	/
SMILES	PINK1 modulator	MCF10A rerep	12-LOX inh	KB-3-1 cytotox	KB-V1 cytotox	SW480 rereplic
COc1ccc(-c2ccc(CCC(=O)O)n2-c2ccccc2OC)cc1	14%	15µM*	?	?	?	18µM*
Cc1ccc(C)c([S+](=O)([O-])c2nnn3c2nc(NC2CCCC2)c2ccccc23)c1	/	/	2%[6.33 µM]	/	/	/
O=C(O)Cn1ccc2cc(OCc3cccc(-c4ccc(F)c(Cl)c4)c3)cnc21	/	/	50µM*	/	/	/
CCCN1CCC(NC(=O)c2cccs2)CC1	/	/	9%	/	/	/
COc1ccccc1-n1nnc(C(=O)OCc2cc(C)ccc2C)c1C	/	/	5%	/	/	/
Cc1ccc2nc(CO[C@H]3CN(c4ccc(C#N)cn4)C[C@H]3F)[nH]c2c1	/	/	14µM*	/	/	/
CCCCOc1ccc(-c2nc(C3CC(=O)N(c4ccc(F)cc4)C3)no2)cc1 (stereo unspecified)	/	/	11%	/	/	/
CN=C1NC(C)(C)C2CCC(C)(CC2)S1	-2%	12µM*	-1%	i	i	2%
COc1ccccc1NS(=O)(=O)c1cc(C(=O)NCC(c2ccc(F)cc2)N2CCOCC2)ccc1C (stereo unspecified)	-2%	3%	-5%	i	i	1%
Cc1ccc(S(=O)(=O)N2CCN(C(=O)c3cc4ccccc4oc3=O)CC2)cc1	/	/	-25%	/	/	/
O=C(/C=C/c1cccnc1)c1ccc(NC(=O)c2cccc(Br)c2)cc1	16%	2%	0%	?	7.9µM*	2%
Cc1oc(-c2ccccc2F)nc1CS(=O)(=O)CC(=O)N1CCCCCC1	-2%	-3%	8%	i	i	0%
O=C(O)c1ccc(/C=C(\c2nc3ccccc3[nH]2)c2nc3ccccc3s2)cc1	-3%	?	-17%	?	i	12µM*
O=C(Nc1ccc(Cl)cc1)c1nc[nH]c1C(=O)NCCCCNC(=O)c1[nH]cnc1C(=O)Nc1ccc(Cl)cc1	-1%	-12%	3%	?	21µM*	5%
Cc1ccc(/C=N/NC(=O)Cc2ccc(Cl)cc2)c(O)c1	0%	15%	-2%	?	7.3µM*	7.3µM*
O=[N+]([O-])c1ccc(N2CCN(c3ccccc3)CC2)c2ccncc12	/	/	-7%	/	/	/
Cc1ccc(SCc2cc(=O)[nH]c(Nc3nc(C)c4ccccc4n3)n2)cc1	5%	8%	?	i	9.2µM*	-5%
O=C(OCC(=O)N1CCCCCC1)c1ccc([N+](=O)[O-])cc1Cl	0%	0.82µM*	2%	i	i	-16%
COc1ccc(CN(C)C(=O)c2cc(S(=O)(=O)NCc3ccccc3)ccc2C)c(OC)c1	-1%	7%	6%	i	i	-22%
O=C(Cc1cccc(Cl)c1)N1CCc2c(n(CCOc3ccccc3)n(-c3ccccc3)c2=O)C1	/	/	2%	/	/	/
Nc1nc(Cl)nc2c1ncn2C1CC(O)C(CO)O1 (stereo unspecified)	0%	?	1%	8.2µM*	?	?
O=C(CSc1ccc(Br)cc1)NCC(c1cccs1)N1CCOCC1 (stereo unspecified)	-1%	10%	9%	16µM*	?	3%
O=C1NC(Cc2ccccc2)C(=O)N1Cc1ccccc1 (stereo unspecified)	0%	0%	-17%	i	i	-8%

Screens (PubChem)
